From PubChem BioAssay (NCATS)
“And” between values parts separate entries of the source, which are not always exact repeats. Equal values may be shown once. Records with an inconclusive call do not appear. Entries that show only a call come without a potency. The source made the active and inactive calls. Unless noted, calls come from the whole dose curve; as a rule, active = well fitted curve in the direction sought with a large enough effect; inconclusive = small, poorly fitted or top-dose-only effect, or another doubt; inactive = no such curve, though single readings can be large; an effect the other way counts as inactive or inconclusive.

Legend:
[1] = Natriuretic polypeptide receptor (hNpr1) antagonism - Pilot counterscreen GloSensor control cell line (AID 1347045; calls by dose curve; note: series mostly up to about 38 µM)
Method in brief: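 HEK293 cGMP-sensor cells; 2% GloSensor reagent 2 h RT; LOPAC compounds in 1:5 titrations 30-50 min; 50 uM SNP 20 min; luminescence pre-read and post-read.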

[2] = target: Atrial natriuretic peptide receptor 2 (Homo sapiens) (UniProt P20594); test: Natriuretic polypeptide receptor (hNpr2) antagonism - Pilot subtype selectivity assay (AID 1347050; calls by dose curve)
Atrial natriuretic peptide receptor 2 (Homo sapiens), sequence (P20594 whole entry, looked up): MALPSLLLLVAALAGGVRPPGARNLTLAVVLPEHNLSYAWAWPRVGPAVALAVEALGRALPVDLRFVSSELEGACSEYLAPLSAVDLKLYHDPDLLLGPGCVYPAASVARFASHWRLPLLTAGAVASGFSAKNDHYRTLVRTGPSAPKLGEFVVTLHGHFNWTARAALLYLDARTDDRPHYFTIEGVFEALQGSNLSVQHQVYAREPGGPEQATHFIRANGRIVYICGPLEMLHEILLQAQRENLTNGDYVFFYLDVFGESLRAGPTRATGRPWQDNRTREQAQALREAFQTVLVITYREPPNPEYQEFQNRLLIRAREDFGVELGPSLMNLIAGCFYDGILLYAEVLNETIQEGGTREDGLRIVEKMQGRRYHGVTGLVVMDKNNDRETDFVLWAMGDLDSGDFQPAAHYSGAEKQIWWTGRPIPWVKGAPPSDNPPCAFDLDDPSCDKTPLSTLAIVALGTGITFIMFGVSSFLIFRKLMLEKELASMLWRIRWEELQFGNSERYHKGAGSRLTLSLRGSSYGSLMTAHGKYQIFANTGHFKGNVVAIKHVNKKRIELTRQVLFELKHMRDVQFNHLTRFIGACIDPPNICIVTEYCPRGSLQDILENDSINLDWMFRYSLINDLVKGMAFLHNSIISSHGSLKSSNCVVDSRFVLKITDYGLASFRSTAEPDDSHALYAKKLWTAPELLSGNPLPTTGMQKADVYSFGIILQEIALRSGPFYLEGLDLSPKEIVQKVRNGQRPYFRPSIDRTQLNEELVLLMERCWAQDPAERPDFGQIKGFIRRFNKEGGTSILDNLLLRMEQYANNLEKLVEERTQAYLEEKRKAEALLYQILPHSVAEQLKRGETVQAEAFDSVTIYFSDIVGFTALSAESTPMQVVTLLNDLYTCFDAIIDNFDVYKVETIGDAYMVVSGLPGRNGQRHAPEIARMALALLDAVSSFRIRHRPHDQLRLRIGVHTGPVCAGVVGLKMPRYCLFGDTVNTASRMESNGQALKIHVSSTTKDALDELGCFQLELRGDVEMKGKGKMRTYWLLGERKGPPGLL
Method in brief: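 Luminescence from a genetically encoded cGMP luciferase biosensor in hNpr2-expressing HEK293 cells is read before and 20 min after adding 1 nM hNppC. Test compounds, in interplate 1:5 titrations, are added 30-50 min ahead of the agonist.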

[3] = NS1 protein of Zika virus - qHTS assay to identify small molecule inhibitors in human HEK 293 cells (AID 1347053); note: series mostly up to about 46 µM; nearly all actives have a fitted effect of over 55% in size
Method in brief: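 Read-out is a two-antibody TR-FRET for ZIKV NS1, normalized between uninfected cells and infected cells. Compound added 1 h before MR766 infection at MOI 0.5; human HEK 293 cells incubated 24 h, 37 C.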

[4] = target: T1, Tyrosine-protein phosphatase non-receptor type substrate 1 (Homo sapiens) + Leukocyte surface antigen CD47 (Homo sapiens) (UniProt P78324+Q08722); test: CD47-SIRPalpha protein protein interaction - LANCE assay qHTS validation (AID 1347057; active = well fitted curve in the direction sought with a large enough effect in the signal ratio, with a control signal flat, not every such curve was filed as active; the % refers to the signal ratio; note: series mostly up to about 38 µM)
T1 sequence (P78324 whole entry, looked up, the tested form may be a part): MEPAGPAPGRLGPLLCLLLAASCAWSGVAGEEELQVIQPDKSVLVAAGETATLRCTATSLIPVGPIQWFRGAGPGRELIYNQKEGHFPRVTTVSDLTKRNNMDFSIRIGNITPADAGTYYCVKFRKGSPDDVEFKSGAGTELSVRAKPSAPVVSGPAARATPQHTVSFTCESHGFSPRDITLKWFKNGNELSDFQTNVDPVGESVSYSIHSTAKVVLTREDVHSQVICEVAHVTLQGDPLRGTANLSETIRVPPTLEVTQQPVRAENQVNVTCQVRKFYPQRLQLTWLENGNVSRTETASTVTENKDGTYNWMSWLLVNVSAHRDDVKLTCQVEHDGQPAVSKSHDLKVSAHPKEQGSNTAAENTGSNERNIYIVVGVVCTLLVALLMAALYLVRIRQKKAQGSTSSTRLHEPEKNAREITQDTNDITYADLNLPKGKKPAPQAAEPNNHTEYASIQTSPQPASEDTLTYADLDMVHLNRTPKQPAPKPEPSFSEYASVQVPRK
T1 sequence (Q08722 whole entry, looked up, the tested form may be a part): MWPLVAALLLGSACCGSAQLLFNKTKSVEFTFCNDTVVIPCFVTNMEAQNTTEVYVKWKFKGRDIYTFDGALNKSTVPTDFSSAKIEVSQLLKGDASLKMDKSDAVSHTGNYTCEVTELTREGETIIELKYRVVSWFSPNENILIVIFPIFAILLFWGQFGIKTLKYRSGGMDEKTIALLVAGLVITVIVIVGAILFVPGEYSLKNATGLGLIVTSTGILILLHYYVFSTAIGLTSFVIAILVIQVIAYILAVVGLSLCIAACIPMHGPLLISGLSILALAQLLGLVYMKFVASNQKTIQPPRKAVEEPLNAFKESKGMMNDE
Method in brief: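 Inhibition of soluble CD47/SIRPalpha ectodomain association by titrated compounds, measured as 665/615 nm time-resolved FRET ratio after sequential 30 min room-temperature incubations.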

[5] = target: T1, Tyrosine-protein phosphatase non-receptor type substrate 1 (Homo sapiens) + Leukocyte surface antigen CD47 (Homo sapiens); test: CD47-SIRPalpha protein protein interaction - HTRF assay qHTS validation (AID 1347058; active = well fitted curve in the direction sought with a large enough effect in the signal ratio, not every such curve was filed as active; the % refers to the signal ratio; note: series mostly up to about 38 µM)
Method in brief: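 Soluble extracellular domains (6His-CD47, Avi-tag-biotinylated SIRPalpha) in PBS pH 7.4 with 0.05% IGEPAL CA-630. Compounds were preincubated 30 min at RT with CD47 and anti-His-Eu, then SIRPalpha and SAV-XL665 were added. TR-FRET 665/615 ratio.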

[6] = target: T1, Tyrosine-protein phosphatase non-receptor type substrate 1 (Homo sapiens) + Leukocyte surface antigen CD47 (Homo sapiens); test: CD47-SIRPalpha protein protein interaction - Alpha assay qHTS validation (AID 1347059);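 note: bead proximity luminescence from CD47 binding SIRPalpha after compound preincubation with SIRPalpha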
Method in brief: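 SIRPalpha-biotin 25 nM + cpd, 30 min RT, dark; add CD47-His 12.5 nM, 30 min; add Ni-NTA/SAV beads 10 ug/mL, 30 min; AlphaScreen. Buffer PBS pH 7.4 + 0.05% IGEPAL CA-630. Non-biotinylated SIRPalpha as control inhibitor.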

[7] = target: Parathyroid hormone/parathyroid hormone-related peptide receptor (Homo sapiens) (UniProt Q03431); test: qHTS for PTHR1 Agonists: Optimization Screen against the NCGC LOPAC library (AID 1347079);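 note: GloSensor cAMP luminescence in HEK-293 GP2 cells expressing human PTHR1 with IBMX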
Parathyroid hormone/parathyroid hormone-related peptide receptor (Homo sapiens), sequence (Q03431 whole entry, looked up): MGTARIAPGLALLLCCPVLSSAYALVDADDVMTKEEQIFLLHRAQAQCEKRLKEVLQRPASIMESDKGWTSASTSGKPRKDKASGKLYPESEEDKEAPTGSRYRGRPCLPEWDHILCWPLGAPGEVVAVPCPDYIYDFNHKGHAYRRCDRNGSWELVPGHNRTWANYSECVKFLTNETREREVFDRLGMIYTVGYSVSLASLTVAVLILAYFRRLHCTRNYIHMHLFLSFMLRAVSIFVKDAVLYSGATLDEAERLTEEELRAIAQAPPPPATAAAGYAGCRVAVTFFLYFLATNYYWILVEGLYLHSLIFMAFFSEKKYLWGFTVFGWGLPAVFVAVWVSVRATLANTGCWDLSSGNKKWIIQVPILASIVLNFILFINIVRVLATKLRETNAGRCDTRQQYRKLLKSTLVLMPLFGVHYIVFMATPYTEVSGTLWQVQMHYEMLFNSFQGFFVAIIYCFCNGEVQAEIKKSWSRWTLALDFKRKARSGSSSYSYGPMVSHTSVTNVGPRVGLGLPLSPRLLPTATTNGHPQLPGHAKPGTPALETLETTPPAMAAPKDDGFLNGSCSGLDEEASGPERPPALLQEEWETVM
Method in brief: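 Signal increase flags agonism. GP2 cells, derived from HEK-293, express human PTHR1 and a GloSensor cAMP construct.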

[8] = qHTS of pediatric cancer cell lines to identify multiple opportunities for drug repurposing: Primary screen for TC32 cells (AID 1347089); note: nearly all actives have a fitted effect of over 60% in size; note: potency is the fitted concentration of half-maximal effect
Method in brief: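 TC32 cells, 500-1,000/well in growth medium, compound-treated 48 h at 37 °C; viability from CellTiter-Glo luminescence. Primary screen: MIPE 11-point (0.78 nM–46 µM final), NPC 8-point (0.59 nM–46 µM final); confirmatory at 11-point dilutions.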

[9] = qHTS of pediatric cancer cell lines to identify multiple opportunities for drug repurposing: Primary screen for DAOY cells (AID 1347090); note: nearly all actives have a fitted effect of over 55% in size; note: potency is the fitted concentration of half-maximal effect
Method in brief: (§1)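 Viability measured as metabolically active cells via CellTiter-Glo luminescence following 48 hours of compound exposure, 11-point dilutions in confirmatory testing. 500-1,000 cells/well plated 5 hours before dosing; controls were DMSO and 2.3 µM bortezomib.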

[10] = qHTS of pediatric cancer cell lines to identify multiple opportunities for drug repurposing: Primary screen for SK-N-MC cells (AID 1347093); note: potency is the fitted concentration of half-maximal effect
Method in brief: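 Metabolically active cells were quantified by ATP-dependent luminescence (CellTiter-Glo, 15 min at room temperature) following 48 h treatment. Cells had been plated at 500-1,000 per well and settled for 5 h beforehand.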

[11] = qHTS of pediatric cancer cell lines to identify multiple opportunities for drug repurposing: Primary screen for U-2 OS cells (AID 1347096); note: nearly all actives have a fitted effect of over 50% in size
Method in brief: (§2)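 Viability after 48 h compound treatment at 37C, 500-1,000 cells/well, read as ATP luminescence with CellTiter-Glo. Primary screens used 11-point (MIPE, 0.78 nM-46 µM) or 8-point (NPC, 0.59 nM-46 µM) final concentrations; follow-up screens used 11-point dilutions.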

[12] = qHTS of pediatric cancer cell lines to identify multiple opportunities for drug repurposing: Primary screen for Saos-2 cells (AID 1347097); note: nearly all actives have a fitted effect of over 40% in size; note: potency is the fitted concentration of half-maximal effect
Method in brief: (§3)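 CRCs from 8- or 11-point titrations (lowest final 0.59 nM NPC, 0.78 nM MIPE). Cell viability: CellTiter-Glo after 48 h incubation, 15 min room-temperature development, luminescence imaging.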

[13] = target: Atrial natriuretic peptide receptor 1 (Homo sapiens) (UniProt P16066); test: Natriuretic polypeptide receptor (hNpr1) antagonism - Pilot screen (AID 1347049; calls by dose curve;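 note: agonist-evoked cGMP luminescence read 20 min after hNppA addition; series mostly up to about 58 µM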)
Atrial natriuretic peptide receptor 1 (Homo sapiens), sequence (P16066 whole entry, looked up): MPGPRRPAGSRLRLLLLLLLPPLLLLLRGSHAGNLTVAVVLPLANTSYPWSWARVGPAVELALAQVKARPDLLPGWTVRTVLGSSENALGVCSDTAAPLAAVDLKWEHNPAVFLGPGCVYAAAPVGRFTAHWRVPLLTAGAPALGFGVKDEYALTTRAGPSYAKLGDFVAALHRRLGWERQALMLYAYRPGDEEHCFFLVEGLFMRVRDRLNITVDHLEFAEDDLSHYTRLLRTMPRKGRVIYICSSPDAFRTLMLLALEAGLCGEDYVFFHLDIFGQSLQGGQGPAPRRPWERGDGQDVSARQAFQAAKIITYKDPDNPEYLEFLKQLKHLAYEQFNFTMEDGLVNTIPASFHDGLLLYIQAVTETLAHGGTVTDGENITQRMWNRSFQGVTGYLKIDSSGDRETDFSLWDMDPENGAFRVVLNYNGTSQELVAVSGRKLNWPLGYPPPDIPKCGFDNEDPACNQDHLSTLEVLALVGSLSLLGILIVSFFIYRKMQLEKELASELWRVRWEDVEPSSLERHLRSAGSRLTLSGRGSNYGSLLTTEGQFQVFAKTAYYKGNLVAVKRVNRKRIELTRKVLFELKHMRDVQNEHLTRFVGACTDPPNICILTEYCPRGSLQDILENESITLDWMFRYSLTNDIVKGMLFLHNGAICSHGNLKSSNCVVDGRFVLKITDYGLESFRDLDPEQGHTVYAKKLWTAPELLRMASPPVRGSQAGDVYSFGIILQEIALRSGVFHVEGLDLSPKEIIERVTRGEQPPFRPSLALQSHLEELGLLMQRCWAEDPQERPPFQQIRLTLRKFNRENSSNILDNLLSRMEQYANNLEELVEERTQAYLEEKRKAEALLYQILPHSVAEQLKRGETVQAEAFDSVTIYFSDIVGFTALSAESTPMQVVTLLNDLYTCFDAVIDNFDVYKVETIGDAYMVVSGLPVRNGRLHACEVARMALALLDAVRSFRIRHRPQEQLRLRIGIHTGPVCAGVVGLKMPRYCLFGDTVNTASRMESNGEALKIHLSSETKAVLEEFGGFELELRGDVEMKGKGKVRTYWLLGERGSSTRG
Method in brief: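 cGMP-sensor HEK293/hNpr1 cells, 1500/well, plated overnight at 37C. 2% GloSensor reagent, 2 h RT. Compound (23 nL pin transfer) 30 min RT, baseline luminescence pre-read. 0.1 nM hNppA, 20 min RT, post-read.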

[14] = qHTS of pediatric cancer cell lines to identify multiple opportunities for drug repurposing: Primary screen for BT-37 cells (AID 1347094); note: potency is the fitted concentration of half-maximal effect
Method in brief: as §3

[15] = qHTS of pediatric cancer cell lines to identify multiple opportunities for drug repurposing: Primary screen for LAN-5 cells (AID 1347100); note: potency is the fitted concentration of half-maximal effect
Method in brief: as §2

[16] = qHTS of pediatric cancer cell lines to identify multiple opportunities for drug repurposing: Primary screen for SJ-GBM2 cells (AID 1347091); note: potency is the fitted concentration of half-maximal effect
Method in brief: as §1

[17] = qHTS of pediatric cancer cell lines to identify multiple opportunities for drug repurposing: Primary screen for A673 cells (AID 1347092); note: nearly all actives have a fitted effect of over 45% in size; note: potency is the fitted concentration of half-maximal effect
Method in brief: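 A673 cells (500-1,000 cells/well) were treated 48 hours at 37 degrees C with compounds at 11-point (0.78 nM to 46 µM) or 8-point (0.59 nM to 46 µM) dilutions. Viability read by CellTiter-Glo luminescence; concentration-response curves fitted.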

[18] = qHTS of pediatric cancer cell lines to identify multiple opportunities for drug repurposing: Primary screen for NB-EBc1 cells (AID 1347095)
Method in brief: as §3

[19] = qHTS of pediatric cancer cell lines to identify multiple opportunities for drug repurposing: Primary screen for SK-N-SH cells (AID 1347098); note: nearly all actives have a fitted effect of over 65% in size; note: potency is the fitted concentration of half-maximal effect
Method in brief: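 Cells (500-1,000/well) rested 5 h, then received compounds for 48 h; metabolically active cells were measured by CellTiter-Glo luminescence. Final concentrations spanned up to 46 µM (MIPE, 11-point) or 0.59 nM-46 µM (NPC, 8-point) in primary screens, 11-point in follow-ups.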

[20] = qHTS of pediatric cancer cell lines to identify multiple opportunities for drug repurposing: Primary screen for NB1643 cells (AID 1347099); note: nearly all actives have a fitted effect of over 50% in size
Method in brief: as §3

Structure (SMILES)	Potency [1]	Potency [2]	Potency [3]	outcome [4]	outcome [5]	Potency [6]	Potency [7]	Potency [8]	Potency [9]	Potency [10]	Potency [11]	Potency [12]	Potency [13]	Potency [14]	Potency [15]	Potency [16]	Potency [17]	Potency [18]	Potency [19]	Potency [20]
CC(C)(Oc1ccc(C2CC2(Cl)Cl)cc1)C(=O)O (stereo not drawn)	inactive	inactive	inactive	inactive	inactive	inactive	inactive	inactive	inactive	inactive	inactive	inactive	–	–	–	–	–	–	–	–
COc1ccc2c(c1)c(CC(=O)O)c(C)n2C(=O)c1ccc(Cl)cc1	inactive	inactive	–	inactive	inactive	inactive	–	inactive	–	29.6 µM (active)	inactive	–	inactive	inactive	inactive	–	–	–	–	–
COc1cc2c(c(OC)c1OC)-c1ccc(OC)c(=O)cc1[C@@H](NC(C)=O)CC2	inactive	–	inactive	inactive	–	inactive	–	7.5 nM (active) and 1.3 nM (active)	8.4 nM (active)	4.2 nM (active) and 1 nM (active)	–	5.3 nM (active) and 1.32 µM (active)	inactive	6.2 nM (active) and 172 nM (active)	–	42.2 nM (active) and 1 nM (active)	0.0067 µM (active)	–	–	–
CCN1CCCC1CNC(=O)c1cc(S(=O)(=O)CC)c(N)cc1OC (stereo not drawn)	inactive	inactive	–	inactive	inactive	inactive	inactive	inactive	inactive	inactive	–	inactive	inactive	inactive	inactive	inactive	inactive	inactive	inactive	–
Nc1c2c(nc3ccccc13)CCCC2	inactive	inactive	inactive	inactive	inactive	inactive	inactive	inactive	–	inactive	inactive	inactive	inactive	inactive	inactive	inactive	inactive	–	inactive	–
NS(=O)(=O)c1cc2c(cc1Cl)NCNS2(=O)=O	inactive	inactive	–	inactive	inactive	inactive	–	inactive	–	inactive	–	inactive	inactive	inactive	inactive	inactive	inactive	inactive	inactive	–
CC(COc1ccccc1)N(CCCl)Cc1ccccc1 (stereo not drawn)	inactive	inactive	–	–	–	–	–	inactive	–	inactive	inactive	–	inactive	–	inactive	inactive	–	–	inactive	–
NC12CC3CC(CC(C3)C1)C2	inactive	inactive	inactive	inactive	inactive	–	inactive	inactive	–	–	inactive	inactive	inactive	inactive	inactive	inactive	–	–	–	inactive
NCCCCCC(=O)O	inactive	inactive	inactive	inactive	inactive	–	inactive	inactive	inactive	inactive	–	inactive	inactive	inactive	inactive	inactive	inactive	inactive	inactive	–
CCC1(c2ccccc2)C(=O)NCNC1=O	inactive	inactive	inactive	inactive	inactive	inactive	inactive	inactive	–	–	–	inactive	–	inactive	inactive	inactive	–	inactive	–	–
O=c1c(O)c(-c2ccc(O)c(O)c2)oc2cc(O)cc(O)c12	inactive	inactive	inactive	–	–	–	inactive	inactive	–	8.33 µM (active)	inactive	–	inactive	–	–	inactive	14.8 µM (active)	–	24.1 µM (active)	–
COc1ccccc1OCCNCC(O)COc1cccc2[nH]c3ccccc3c12 (stereo not drawn)	inactive	inactive	inactive	inactive	inactive	inactive	–	inactive	inactive	–	inactive	inactive	inactive	–	inactive	inactive	inactive	–	inactive	inactive
O=C(C1CCCCC1)N1CC(=O)N2CCc3ccccc3C2C1 (stereo not drawn)	inactive	inactive	inactive	inactive	inactive	inactive	inactive	inactive	–	inactive	–	inactive	inactive	inactive	inactive	inactive	inactive	–	inactive	inactive
COC(=O)Nc1nc2ccc(C(=O)c3cccs3)cc2[nH]1	inactive	–	–	inactive	–	inactive	–	46.6 nM (active) and 236 nM (active)	11.8 nM (active) and 106 nM (active)	4.7 nM (active) and 94.4 nM (active)	–	4.7 nM (active) and 94.4 nM (active)	inactive	15.3 nM (active) and 276 nM (active)	3.3 nM (active) and 119 nM (active)	1 nM (active) and 119 nM (active)	0.0059 µM (active)	–	inactive	–
CC12CC3CC(C)(C1)CC(N)(C3)C2	inactive	inactive	–	inactive	inactive	–	inactive	inactive	–	–	inactive	inactive	inactive	inactive	inactive	inactive	–	inactive	27.1 µM (active)	–
